Where “and” joins values, the source holds several entries; their conditions need not be identical. Identical values can stand only once. About 2,000 (36%) of roughly 5,500 compounds were called active. About 18% were inconclusive and are not listed. No stated cut-off is given here; in the data, active means normalized growth mostly below about 0.91 (no sharp cut-off); inconclusive means no clear call, values can overlap the other calls; inactive means mostly above about 0.92. The list shows a part of the results.
Assay: chemical genetic growth profiling, strain panel (AID 1159580);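 further: tested at 20 µM; growth read once vehicle control cultures reached saturation at 30 °C; 1 = growth at the plate median or of vehicle wells; lower values mean less growth of the strain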
Conditions: S. cerevisiae deletion strains, growth OD

Measured: normalized growth

Nc1c(Br)cc(Br)cc1CNC1CCC(O)CC1 (centres undefined)
inactive: locus YAL021C, strain ccr4, hits give low values 1.01 | locus YAL026C, strain drs2, hits give low values 0.968 | locus YAL030W, strain snc1, hits give low values 1.01 | locus YBL061C, strain skt5, hits give low values 1.02 | locus YBR009C, strain hhf1, hits give low values 1.03 | locus YBR021W, strain FUR4, hits give low values 0.996 | locus YBR023C, strain chs3, hits give low values 1.01 | locus YBR171W, strain sec66, hits give low values 1.02 | locus YBR229C, strain ROT2, hits give low values 1.01 | locus YBR231C, strain swc5, hits give low values 1.01 | locus YBR279W, strain paf1, hits give low values 1.01 | locus YCL011C, strain gbp2, hits give low values 1.02 | locus YCL016C, strain dcc1, hits give low values 1.01 | locus YCL029C, strain bik1, hits give low values 1 | locus YCL061C, strain MRC1, hits give low values 1.02 | locus YCL069W, strain vba3, hits give low values 1.02 | locus YCR088W, strain abp1, hits give low values 1.02 | locus YDL005C, strain med2, hits give low values 1.02 | locus YDL035C, strain GPR1, hits give low values 1.01 | locus YDL040C, strain nat1, hits give low values 0.992 | locus YDL074C, strain BRE1, hits give low values 1.01 | locus YDL101C, strain DUN1, hits give low values 1.02 | locus YDL134C, strain PPH21, hits give low values 1.01 | locus YDL185W, strain tfp1, hits give low values 0.996 | locus YDL192W, strain arf1, hits give low values 0.995 | locus YDR001C, strain nth1, hits give low values 1.01 | locus YDR069C, strain doa4, hits give low values 0.985 | locus YDR101C, strain arx1, hits give low values 0.985 | locus YDR137W, strain rgp1, hits give low values 0.949 | locus YDR150W, strain NUM1, hits give low values 1 | locus YDR159W, strain sac3, hits give low values 0.997 | locus YDR162C, strain NBP2, hits give low values 1.01 | locus YDR195W, strain ref2 1 | locus YDR297W, strain sur2, hits give low values 0.982 | locus YDR318W, strain mcm21, hits give low values 1 | locus YDR334W, strain swr1, hits give low values 1.02 | locus YDR335W, strain msn5, hits give low values 0.992 | locus YDR388W, hits give low values 1.01 | locus YDR392W, strain spt3, hits give low values 0.966 | locus YDR502C, strain sam2, hits give low values 0.991 | locus YEL003W, strain gim4, hits give low values 1.01 | locus YEL037C, strain rad23, hits give low values 1.02 | locus YEL061C, strain CIN8 (second series), hits give low values 1.02 | locus YEL061C, strain CIN8, hits give low values 1.01 | locus YER015W, strain faa2, hits give low values 1.02 | locus YER016W, strain bim1, hits give low values 1 | locus YER110C, hits give low values 1 | locus YER111C, strain swi4, hits give low values 1.02 | locus YER155C, strain BEM2 (second series), hits give low values 0.992 | locus YER155C, strain BEM2, hits give low values 1.01 | locus YER167W, strain BCK2, hits give low values 1.02 | locus YFR010W, strain ubp6, hits give low values 1.03 | locus YGL078C, strain dbp3, hits give low values 0.98 | locus YGL086W, strain mad1, hits give low values 0.996 | locus YGL167C, strain pmr1, hits give low values 1 | locus YGL173C, strain kem1, hits give low values 1.03 | locus YGL227W, strain vid30, hits give low values 1.01 | locus YGL240W, strain doc1, hits give low values 0.981 | locus YGL248W, strain PDE1, hits give low values 0.997 | locus YGL253W, strain hxk2, hits give low values 1.01 | locus YGR078C, strain PAC10, hits give low values 0.994 | locus YGR135W, strain pre9, hits give low values 0.984 | locus YGR252W, strain gcn5, hits give low values 0.955 | locus YHR013C, strain ard1, hits give low values 1.02 | locus YHR027C, strain rpn1, hits give low values 1 | locus YHR030C, strain SLT2, hits give low values 1 and 1.04 | locus YHR079C, strain IRE1 (second series), hits give low values 1.01 | locus YHR079C, strain IRE1, hits give low values 1.03 | locus YHR094C, strain hxt1, hits give low values 0.998 | locus YHR129C, strain ARP1, hits give low values 1.01 | locus YHR142W, strain chs7, hits give low values 1.02 | locus YHR200W, strain rpn10, hits give low values 0.999 | locus YIL066C, strain RNR3, hits give low values 1 | locus YIL073C, strain SPO22, hits give low values 1.04 | locus YIL125W, strain kgd1, hits give low values 0.999 | locus YIR030C, strain dcg1, hits give low values 0.997 | locus YJL092W, strain hpr5, hits give low values 1.02 | locus YJL095W, strain BCK1 (second series), hits give low values 0.98 | locus YJL095W, strain BCK1, hits give low values 0.973 and 1.04 | locus YJL115W, strain asf1, hits give low values 1.02 | locus YJL129C, strain trk1, hits give low values 1.02 | locus YJL134W, strain LCB3, hits give low values 1.01 | locus YJL154C, strain vps35, hits give low values 1.02 | locus YJL164C, strain tpk1, hits give low values 1.01 | locus YJL166W, strain qcr8, hits give low values 1.02 | locus YJL168C, strain set2, hits give low values 1 | locus YJL187C, strain SWE1 (second series), hits give low values 0.993 | locus YJL187C, strain SWE1, hits give low values 0.988 | locus YJR043C, strain POL32, hits give low values 1.02
